Experiment [1] can be described thus: qHTS assay for small molecule agonists of the p53 signaling pathway (AID 651631; calls by dose curve; also: nearly all actives have a fitted effect of over 15% in size; also: potency is read from the fitted curve at half-maximal effect). The procedure, abridged: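 Fluorescence intensity from cleaved LiveBLAzer B/G substrate (2 h, room temperature) served as the signal. Beforehand, HCT-116 reporter cells bearing p53 response elements were treated 16 h at 37 °C with DMSO-dissolved compounds.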
Experiment [2] can be described thus: qHTS assay for small molecules that induce genotoxicity in human embryonic kidney cells expressing luciferase-tagged ATAD5 (AID 651632). Also: nearly all actives have a fitted effect of over 15% in size. Also: potency is read from the fitted curve at half-maximal effect. The procedure, abridged: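 Test compounds were delivered by pin tool onto HEK293T reporter cells (2,000/well) expressing ATAD5 fused to luciferase. After 16 hr at 37C, 5% CO2, Amplite was added for 30 min at room temperature and luminescence was measured.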
(In general: Quantitative high-throughput screening tests each substance at several concentrations.)

A short description of experiment [3]: qHTS assay for small molecule agonists of the p53 signaling pathway - cell viability (AID 651633; calls by dose curve; also: nearly all actives have a fitted effect of over 30% in size; also: potency is read from the fitted curve at half-maximal effect). The procedure, abridged: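 p53RE-bla cells were treated with compound for 16 hours at 37 C. Cytotoxicity was then measured as CellTiter-Glo luminescence after 30 min at room temperature.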
Experiment [4] can be described thus: qHTS assay for small molecules that induce genotoxicity in human embryonic kidney cells expressing luciferase-tagged ATAD5 - cell viability (AID 651634; calls by dose curve; also: nearly all actives have a fitted effect of over 25% in size). The procedure, abridged:
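Quantitative high-throughput format. HEK293T cells expressing ATAD5 fused to luciferase were plated at 2,000 cells/well and treated 15.5 hr with compound versus DMSO. Viability was determined by fluorescent live-cell protease substrate, 30 min at 37C.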

Experiment [5] is described as follows: qHTS assay for small molecule disruptors of the mitochondrial membrane potential - cell viability (AID 720634; calls by dose curve; also: nearly all actives have a fitted effect of over 20% in size; also: potency is read from the fitted curve at half-maximal effect). The procedure, abridged: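 Same-well counter-screen: following the MMP dye addition, CellTiter-Glo was added to 1 hr compound-treated HepG2 cells and luminescence read after 30 min at room temperature.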
Experiment [6] is described as follows: qHTS assay for small molecule disruptors of the mitochondrial membrane potential (AID 720635). Also: potency is read from the fitted curve at half-maximal effect. The procedure, abridged:
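HepG2 cells exposed to compound 1 hr at 37C, then Mito-MPS dye 30 min. Ratio read of aggregate (540/590 nm) versus monomer (490/535 nm) fluorescence.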

Experiment [7] can be described thus: qHTS assay to test for compound auto fluorescence at 590 nm (red) in HepG2 cells (AID 720674). The procedure, abridged: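 Fluorescence at 590 nm emission following 540 nm excitation was recorded from HepG2 wells one hour after compound transfer, with DMSO-only wells as vehicle and Rose Bengal sodium equivalency as the scale.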
Experiment [8] can be described thus: qHTS assay to test for compound auto fluorescence at 535 nm (green) in HepG2 cells (AID 720675).
Experiment [9] in a line: qHTS assay to test for compound auto fluorescence at 460 nm (blue) in HEK293 cells (AID 720678). The procedure, abridged: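 Triamterene serves as the blue fluorophore standard. Compound signal at 405/460 nm is read in HEK293 wells (2,000 cells, 10% dialyzed FBS) after overnight treatment at 37C.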
Experiment [10] in a line: qHTS assay to test for compound auto fluorescence at 590 nm (red) in HEK293 cells (AID 720679). The procedure, abridged:
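We plated HEK293 cells in 10% dialyzed FBS medium, let them adhere for 4-5 hr, then added 23 nL compound. Overnight at 37C and 5% CO2 preceded fluorescence measurement at 540/590nm.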

Where “and” joins values, the source holds several entries; their conditions need not be identical. Identical values can stand only once. Records with an inconclusive call do not appear. Some compounds were tested as several samples or in several runs, with calls that do not always agree. Calls of active or inactive are those of the source. Unless noted, calls follow the shape of the dose curve; as a rule, active = well fitted curve in the direction sought with a large enough effect in the repeat runs; inconclusive = weak or mixed curves; inactive = no such curve, though single readings can be large; an effect the other way counts as inactive or inconclusive.

With `N#CCCCl`, the Potency entry in experiment [1], in experiment [2], in experiment [3], in [4], in experiment [5] and in experiment [6] was “inactive” each time. For the same molecule, the call in experiment [7], in [8], in [9] and in [10] was inactive.
Consider `Nn1cnnc1`, for which the Potency entry in experiment [1], in experiment [2], in [3], in experiment [4], in [5] and in [6] was “inactive” in each case. Besides, the outcome in experiment [7], in [8], in [9] and in [10] was inactive.
As to `CCOP(=S)(OCC)O/N=C(\C#N)c1ccccc1`, the Potency result in experiment [1], in experiment [2], in experiment [3], in [4] and in experiment [6] was “inactive” in each case. Further, the Potency entry in [5] is “inactive and 54.5 µM (active)”. In addition, the molecule was classed as inactive in [7], in [8], in experiment [9] and in [10].
For `O=Cc1ccco1`, the Potency entry in experiment [1], in experiment [2], in [3], in experiment [4], in [5] and in experiment [6] was “inactive” each time. For the same molecule, the outcome in [7], in experiment [8], in experiment [9] and in experiment [10] was inactive.
Regarding `CCCCNC(=O)n1c(NC(=O)OC)nc2ccccc21`, the Potency in experiment [1] is 13.6 µM (active) and 15.4 µM (active). Moreover, the Potency result in [2], in experiment [3], in experiment [4], in experiment [5] and in experiment [6] was “inactive” throughout. The outcome in [7], in experiment [8], in experiment [9] and in experiment [10] was inactive.
Take `Cc1ccccc1[N+](=O)[O-]`: the Potency result in experiment [1], in experiment [2], in experiment [3], in experiment [4], in experiment [5] and in [6] was “inactive” each time. The molecule was called inactive in [7], in experiment [8], in experiment [9] and in [10].
With `CCN(N=O)C(N)=O`, the Potency entry in experiment [1], in experiment [2], in [3], in experiment [4], in experiment [5] and in experiment [6] was “inactive” each time. Moreover, the molecule was called inactive in experiment [7], in [8], in experiment [9] and in [10].
Take `COP(=O)(OC)OC`: the Potency entry in experiment [1], in experiment [2], in experiment [3], in experiment [4], in experiment [5] and in experiment [6] was “inactive” each time. Besides, the molecule was classed as inactive in experiment [7], in experiment [8], in experiment [9] and in experiment [10].
In the case of `C=CC(=O)OCCO`, the Potency result in experiment [1], in [2], in experiment [3], in experiment [4], in experiment [5] and in [6] was “inactive” throughout. Further, the molecule was classed as inactive in experiment [7], in [8], in [9] and in experiment [10].
Take `CCCCCCCCCCCOC(=O)c1ccccc1C(=O)OCCCCCCCCCCC`: the Potency result in [1], in experiment [2], in experiment [3], in [4], in experiment [5] and in experiment [6] was “inactive” each time. For the same molecule, the outcome in [7], in [8], in [9] and in experiment [10] was inactive.
For `CCCCCCCCOC(=O)c1ccccc1C(=O)OCCCCCCCC`, the Potency entry in experiment [1], in experiment [2], in experiment [3], in experiment [4], in experiment [5] and in [6] was “inactive” each time. The call in experiment [7], in experiment [8], in experiment [9] and in experiment [10] was inactive.
As for `CC(C)(OOC(C)(C)c1ccccc1)c1ccccc1`, the Potency result in [1], in [2], in experiment [3], in experiment [4] and in experiment [5] was “inactive” throughout. The Potency in experiment [6] is 60.3 µM (active). The call in [7], in experiment [8], in experiment [9] and in experiment [10] was inactive.
On to `C=CCN(CC=C)C(=O)C(Cl)Cl`, for which the Potency entry in experiment [1], in experiment [2], in experiment [3], in experiment [4], in experiment [5] and in experiment [6] was “inactive” in each case. Besides, the molecule was called inactive in experiment [7], in [8], in experiment [9] and in experiment [10].
`C=C(C)C(=O)OCC1CO1` (centres undefined): the Potency result in experiment [1], in [2], in experiment [3], in experiment [4], in experiment [5] and in experiment [6] was “inactive” in each case. In addition, the call in experiment [7], in [8], in experiment [9] and in experiment [10] was inactive.
Regarding `CCN(CC)C(=O)SCc1ccc(Cl)cc1`, the Potency result in [1], in experiment [2], in [3], in [4] and in experiment [5] was “inactive” throughout. Besides, in experiment [6], the Potency was 19.9 µM (active) and 12.2 µM (active). For the same molecule, the outcome in experiment [7], in [8], in [9] and in experiment [10] was inactive.
For `CC(C)NC(C)C`, the Potency entry in [1], in [2], in [3], in experiment [4], in experiment [5] and in experiment [6] was “inactive” in each case. Further, the molecule was classed as inactive in experiment [7], in experiment [8], in experiment [9] and in experiment [10].
Regarding `CCC(=O)O[C@H]1CC[C@H]2[C@@H]3CCC4=CC(=O)CC[C@]4(C)[C@H]3CC[C@]12C`, the Potency entry in [1], in experiment [2], in [4] and in [5] was “inactive” throughout. Moreover, the Potency entry in experiment [3] was “inactive and 61.1 µM (active)”. For the same molecule, the outcome in [7], in [8], in experiment [9] and in experiment [10] was inactive.
As to `CCC(C)c1cc([N+](=O)[O-])cc([N+](=O)[O-])c1O` (centres undefined), the Potency result is “inactive and 864 nM (active)” in [1]; “inactive and 1.22 µM (active)” in experiment [5]; “inactive and 344 nM (active)” in experiment [6]. Also, the Potency entry in experiment [2] and in [3] was “inactive” throughout. In addition, the result in experiment [7], in experiment [8], in experiment [9] and in [10] was inactive.
As for `Nc1ccc(Cl)c(Cl)c1`, the Potency entry in experiment [1], in experiment [2], in experiment [3], in experiment [4], in [5] and in [6] was “inactive” each time. In addition, the molecule was classed as inactive in experiment [7], in experiment [8], in experiment [9] and in experiment [10].
With `O=[N+]([O-])c1cccc2ccccc12`, the Potency entry in [1], in [2], in [3], in experiment [4] and in experiment [5] was “inactive” throughout. The call in [7], in experiment [8], in experiment [9] and in [10] was inactive.
As for `CC(O)CCO` (centres undefined), the Potency entry in experiment [1], in experiment [2], in [3] and in experiment [4] was “inactive” in each case. Also, the call in experiment [7], in experiment [8], in [9] and in experiment [10] was inactive.
For the molecule `CN(C)c1ccc(C(=O)c2ccc(N(C)C)cc2)cc1`, the Potency in [1] is 605 nM (active) and 273 nM (active); in experiment [2] it was 27 µM (active); in experiment [6] it was 53.9 µM (active). Besides, the Potency entry in [3] and in [4] was “inactive” in each case. Besides, the call in [7], in experiment [8], in [9] and in experiment [10] was inactive.

(Values after PubChem BioAssay (Tox21).)
